Experimental data: PubChem BioAssay (NCATS)
Results filed as inconclusive are left out. Unmarked numbers belong to inactive results. Calls of active or inactive are those of the source. The call rests on the fitted dose curve; in most records, active means well fitted activation curve with a large enough effect; inconclusive means small, poorly fitted or top-dose-only effect; inactive means no such curve, though single readings can be large or run the other way.

biological target: Cellular tumor antigen p53 (Homo sapiens) (UniProt P04637); experiment: Primary qHTS for small molecule compounds that upregulate eGFP-tagged delta133p53alpha (in N-terminal) cells. (AID 2060322); conditions: NCI-H358 eGFP-delta133p53alpha fluorescence, 24 h; activation: active compounds read high; further: nearly all actives have a fitted effect of over 75% in size;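 on activation: series mostly up to about 56 µM; 0% = DMSO vehicle and 100% = reference activator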
Summary of the method: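 NCI-H358 cells pre-induced 24 h with 10 ng/ml doxycycline to express N-terminal eGFP-delta133p53alpha, then dosed 24 h at 37C without doxycycline; fixed, Hoechst-stained, GFP intensity by laser scanning cytometry, normalized to DMSO (0%) and 57.5 uM 5-azacytidine (100%).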
Potency means the concentration at half of the fitted maximal effect.

Chain of Cellular tumor antigen p53 (Homo sapiens) (P04637 whole entry, looked up): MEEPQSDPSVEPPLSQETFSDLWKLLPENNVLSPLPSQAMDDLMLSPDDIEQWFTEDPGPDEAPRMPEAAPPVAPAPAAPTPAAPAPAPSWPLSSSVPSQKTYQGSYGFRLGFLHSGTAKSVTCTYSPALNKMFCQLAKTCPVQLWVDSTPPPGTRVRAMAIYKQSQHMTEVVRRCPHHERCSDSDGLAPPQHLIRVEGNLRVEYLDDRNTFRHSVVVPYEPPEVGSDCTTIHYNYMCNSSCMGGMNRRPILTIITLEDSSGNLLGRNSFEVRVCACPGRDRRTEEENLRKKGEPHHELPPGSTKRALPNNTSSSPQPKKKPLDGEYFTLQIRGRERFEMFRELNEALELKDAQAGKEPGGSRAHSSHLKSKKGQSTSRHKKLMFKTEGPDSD

SMILES | activation [%] | Potency
O=C(NCC(O)CO)c1ccncc1Nc1ccc(I)cc1F (stereo not given) | 19.6 | –
CC(C)=CCC[C@](C)(O[C@@H]1O[C@H](CO)[C@@H](O)[C@H](O)[C@H]1O)[C@H]1CC[C@]2(C)[C@@H]1[C@H](O)CC1[C@@]3(C)CC[C@H](O)C(C)(C)C3[C@@H](O[C@@H]3O[C@H](CO)[C@@H](O)[C@H](O)[C@H]3O[C@@H]3OC[C@@H](O)[C@H](O)[C@H]3O)C[C@]12C (stereo not given in full) | -15.3 | –
O=S(=O)(N[C@H]1CCCC[C@@H]1N1CCOCC1)c1ccc(Cl)cc1 | -16.3 | –
CC(=O)c1[nH]cc(CCC(=O)O)c1CC(=O)O | -15.3 | –
CC(=O)[C@@H]1C[C@H](C(C)(C)O[C@@H]2O[C@H](CO)[C@@H](O)[C@H](O)[C@H]2O)CC[C@@]2(CO)OC(=O)C[C@@H]12 | -6.11 | –
C=CC[N+]1([C@H]2C[C@H]3[C@@H]4CC[C@H]5C[C@H](OC(C)=O)[C@@H](N6CCCCC6)C[C@]5(C)[C@H]4CC[C@]3(C)[C@H]2OC(=O)CC)CCCCC1 | -3.67 | –
C=C1[C@H](OC(C)=O)[C@H]2[C@@H](OC(C)=O)[C@](C)(OC(C)=O)C[C@]2(OC(C)=O)C(=O)[C@H](C)/C=C/C(C)(C)C(=O)[C@H](OC(=O)C(C)CC)[C@H]1OC(C)=O (stereo not given in full) | -14.5 | –
OC[C@H]1O[C@@H](Oc2cc(O)c3c(c2)O[C@@H](c2ccc(O)cc2)[C@H](O)C3)[C@H](O)[C@@H](O)[C@@H]1O | 4.46 | –
Cc1onc(C(=O)N2CCN(C(c3ccc(Cl)cc3)c3ccc(Cl)cc3)CC2)c1[N+](=O)[O-] | 10.7 | –
C[C@@H]1O[C@@H](O[C@H]2[C@@H]3C=CO[C@@H](O[C@@H]4O[C@H](CO)[C@@H](O)[C@H](O)[C@H]4O)[C@@H]3[C@@]3(CO)O[C@@H]23)[C@H](O)[C@H](O)[C@H]1OC(=O)/C=C/c1ccc(O)cc1 | -25.2 | –
CC1=CC(=O)CC(C)(CO)C1(O)/C=C/C(C)O[C@@H]1O[C@H](CO)[C@@H](O)[C@H](O)[C@H]1O (stereo not given in full) | -9.82 | –
O=S(=O)(NCc1ccccn1)c1ccc(Br)c2ccccc12 | 0.333 | –
CC(=O)NC(C(=O)OC1CCC(C)(C)C2CC=C3C(=O)OCC3(O)C12C)C(C)C (stereo not given) | -16.8 | –
C=C1CC2C3(C)C(O)CC(=O)C(C)(C)C3C(OC(C)=O)C(OC(C)=O)C2(C)C2C(=O)OC(C)(C(=O)OC)C(=O)C12C (stereo not given) | -16.8 | –
C=C1[C@H](OC(C)=O)[C@H]2[C@@H](OC(=O)c3ccccc3)[C@@H](C)C[C@]2(O)[C@@H](OC(C)=O)[C@H](C)/C=C/C(C)(C)C(=O)[C@H](OC(C)=O)[C@H]1OC(C)=O | -3.57 | –
C[C@]1(OC(=O)/C=C/c2ccccc2)C[C@H](O)[C@]2(O)C=CO[C@@H](O[C@@H]3O[C@H](CO)[C@@H](O)[C@H](O)[C@H]3O)C12 (stereo not given in full) | -18.3 | –
COc1cc(CCCO)ccc1O[C@@H]1O[C@H](CO)[C@@H](O)[C@H](O)[C@H]1O | -16.1 | –
C=C1CCC2[C@](C)(CCC[C@@]2(C)C=O)[C@H]1CC/C(C)=C/CO (stereo not given in full) | 11.5 | –
Cc1cc2sc(NC(=O)Cc3ccccc3)nc2cc1Cl | -6.25 | –
C=C(C)[C@H]1CC[C@]2(C(=O)O)CC[C@]3(C)C(CCC4[C@@]5(C)CCC(=O)C(C)(C)C5CC[C@]43C)C12 (stereo not given in full) | -11.6 | –

SMILES | activation [%] | Potency
CC(C)(C)NC(=O)[C@H]1CC[C@H]2[C@@H]3CC[C@H]4NC(=O)CC[C@]4(C)[C@H]3CC[C@]12C | 21.7 | –
C=C[C@@]1(C)CC(=O)C2[C@](C)(O1)[C@@H](OC(C)=O)[C@@H](O)[C@H]1C(C)(C)CCC[C@]21C (stereo not given in full) | -4.33 | –
Cc1cc(OCCCS(C)(=O)=O)cc(C)c1-c1cccc(COc2ccc(C3=CC(=O)NS3=O)cc2)c1 (stereo not given) | -18.3 | –
CC(=O)O[C@@H]1C[C@]2(C)[C@@]3(CCC4[C@@]5(C)CC[C@H](O[C@@H]6O[C@H](C(=O)O)[C@@H](O)[C@H](OC7OC(CO)C(O)C(O)[C@H]7O[C@@H]7O[C@@H](C)[C@H](O)[C@@H](O)[C@H]7O[C@@H]7OC[C@](O)(CO)[C@H]7O)[C@H]6OC6OC(CO)C(O)C(O)C6O)C(C)(C)C5CC[C@]42C)OC[C@@]12CCC(C)(C)CC23 (stereo not given in full) | -16 | –
C[C@@H]1O[C@@H](O[C@H]2CC[C@@]3(C)C(CC[C@]4(C)C3CC=C3[C@@H]5CC(C)(C)CC[C@]5(C(=O)O[C@@H]5O[C@H](CO)[C@@H](O)[C@H](O)[C@H]5O)CC[C@]34C)[C@]2(C)CO)[C@H](O)[C@H](O[C@@H]2O[C@H](CO)[C@@H](O)[C@H](O)[C@H]2O)[C@H]1O (stereo not given in full) | -6.11 | –
N[C@H]1CN(c2c(F)cc3c(=O)c(C(=O)O)cn(C4C[C@@H]4F)c3c2Cl)CC12CC2 (stereo not given in full) | -26 | –
C=CC1(C)C=C2C(O)CC3C(C)(C(=O)O)CCCC3(C)C2CC1 (stereo not given) | 8.04 | –
COc1cc(O)c2c(c1)C1(OC2=O)C(C)=CC(=O)C1O (stereo not given) | -16 | –
C=C1CC(=O)C2OC2(C)CC2OC(=O)C(=C)C2C(O)C1OC(=O)/C(C)=C\C (stereo not given) | – | 16.6 µM (active)
COc1ccc([C@H]2OC[C@H]3O[C@@H](O[C@H]4[C@@H]2NC[C@@H]4O)[C@H](O)[C@H]3O)cc1 | – | 5.24 µM (active)
C=C1CCC2C(C)(C)C(O)CCC2(C)C1CCC(C)CCOC(C)=O (stereo not given) | 5.36 | –
O=C(O)Cc1cn([C@@H]2OC[C@@H](O[C@@H]3O[C@H](CO)[C@@H](O)[C@H](O)[C@H]3O)[C@H](O)[C@H]2O[C@@H]2O[C@H](CO)[C@@H](O)[C@H](O)[C@H]2O)c2ccccc12 | -7.63 | –
C=C1C(=O)OC2CC(C)=C(C(C)CCCO[C@@H]3O[C@H](CO)[C@@H](O)[C@H](O)[C@H]3O)C(O)C12 (stereo not given in full) | -18.3 | –
C[C@@H]1CC[C@]2(C(=O)O[C@@H]3O[C@H](CO)[C@@H](O)[C@H](O)[C@H]3O)CC[C@]3(C)C(=CCC4[C@@]5(C)C[C@@H](O)[C@H](O)[C@@](C)(C(=O)O[C@H]6[C@H](O)C[C@@]7(C)C(CC[C@]8(C)C7CC=C7[C@H]9[C@](C(=O)O[C@@H]%10O[C@H](CO)[C@@H](O)[C@H](O)[C@H]%10O)(CC[C@@H](C)[C@@]9(C)O)CC[C@]78C)[C@@]6(CO)C(=O)O)C5CC[C@]43C)[C@@H]2[C@]1(C)O (stereo not given in full) | 0 | –
O=C(/C=C\c1ccc(O)cc1)N[C@@H](Cc1ccc(O)cc1)C(=O)O | 17.9 | –
CC(C)[C@@](O)(c1ccc2cc(OC(F)F)c(OC(F)F)cc2c1)c1cn[nH]n1 | -0.333 | –
C=C1C[C@]23C[C@H]1CC[C@H]2[C@]1(C)CCC[C@@](C)(C(=O)O)[C@H]1[C@@H]3C(=O)O | -8.04 | –
CC(C)c1noc(C2CCN(c3ncnc(Nc4ccc(S(C)(=O)=O)cc4F)c3[N+](=O)[O-])CC2)n1 | 21 | –
Cc1ncc([N+](=O)[O-])n1C[C@H](O)CN1CCOCC1 | 2.33 | –
CC1CCC23COC(=O)C2=CC(O)CC3C1(C)CCc1ccoc1 (stereo not given) | -14.3 | –
